This note sets out measurements from PubChem BioAssay (Tox21).

Where “and” joins values, the source holds several entries; their conditions need not be identical. Equal entries are not always repeated. Inconclusive results are not listed. Some compounds were tested as several samples or in several runs, with calls that do not always agree. Calls of active or inactive are those of the source. Calls come from the whole dose curve; as a rule, active = well fitted curve in the direction sought with a large enough effect in the repeat runs; inconclusive = weak or mixed curves; inactive = no such curve, though single readings can be large; an effect the other way counts as inactive or inconclusive.

Assay [1] is described as follows: qHTS RealTime-Glo MT Cell Viability Assay in HEK293 cells - 40 hour (AID 1224874). Note: nearly all actives have a fitted effect of over 50% in size. The settings on record: RealTime-Glo luminescence; max response: stronger effect = lower value. Put shortly:
(§1)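 qHTS format; HEK293 cells with NanoLuc/prosubstrate reagent, 37 C/5% CO2 for 5 h pre-dosing; compounds 23 nL in DMSO; luminescence at each time point reflects viable cells.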
In general terms: In qHTS, concentration-response curves come from the screen itself.

Assay [2] in a line: A CellTox Green Cytotoxicity Assay to monitor cytotoxicity in HEK293 cells - 24 hour (AID 1224875). Note: series mostly up to about 77 µM; nearly all actives have a fitted effect of over 45% in size. The essentials: (§2)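 Each value comes from one timepoint of a single continuous run in which HEK293 cells with CellTox Green were exposed to compound for up to 40 h at 37 C, dye fluorescence rising with cell death.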
Assay [3] can be described thus: A CellTox Green Cytotoxicity Assay to monitor cytotoxicity in HepG2 cells - 16 hour (AID 1224876). Note: nearly all actives have a fitted effect of over 45% in size. Note: potency is the fitted concentration of half-maximal effect. The essentials: (§3)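 Continuous culture of HepG2 cells with a membrane-impermeant DNA dye; rising fluorescence marks dead cells. Compound exposure lasted up to 40 h at 37 C, with reads every 8 h from 0 h.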
Assay [4] can be described thus: qHTS RealTime-Glo MT Cell Viability Assay in HepG2 cells - 32 hour (AID 1224877). Note: nearly all actives have a fitted effect of over 55% in size. The essentials:
(§4)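 qHTS, HepG2, 600 cells/well, RealTime-Glo (NanoLuc + prosubstrate) added with cells; 5 h preincubation; DMSO compound addition; 37 C; luminescence at 0/8/16/24/32/40 h.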

Assay [5] can be described thus: A CellTox Green Cytotoxicity Assay to monitor cytotoxicity in HepG2 cells - 24 hour (AID 1224878). Note: nearly all actives have a fitted effect of over 45% in size. Note: potency is the fitted concentration of half-maximal effect. The essentials:
as §3

Assay [6] can be described thus: A CellTox Green Cytotoxicity Assay to monitor cytotoxicity in HepG2 cells - 40 hour (AID 1224879). Note: nearly all actives have a fitted effect of over 40% in size. Note: potency is the fitted concentration of half-maximal effect. The essentials:
as §3

Assay [7] can be described thus: qHTS RealTime-Glo MT Cell Viability Assay in HEK293 cells - 0 hour (AID 1224880). Note: top concentration of the series differs between compounds; nearly all actives have a fitted effect of over 45% in size. The essentials: as §1
Assay [8] in a line: A CellTox Green Cytotoxicity Assay to monitor cytotoxicity in HEK293 cells - 32 hour (AID 1224881). Note: nearly all actives have a fitted effect of over 40% in size. Note: potency is the fitted concentration of half-maximal effect. Put shortly:
as §2

Assay [9] can be described thus: A CellTox Green Cytotoxicity Assay to monitor cytotoxicity in HepG2 cells - 0 hour (AID 1224882). Note: nearly all actives have a fitted effect of over 35% in size. Note: potency is the fitted concentration of half-maximal effect. The essentials:
as §3

The nature of assay [10]: A CellTox Green Cytotoxicity Assay to monitor cytotoxicity in HepG2 cells - 32 hour (AID 1224883). Note: nearly all actives have a fitted effect of over 50% in size. Note: potency is the fitted concentration of half-maximal effect. The essentials: as §3
A short description of assay [11]: A CellTox Green Cytotoxicity Assay to monitor cytotoxicity in HEK293 cells - 8 hour (AID 1224884). Note: nearly all actives have a fitted effect of over 35% in size. Note: potency is the fitted concentration of half-maximal effect. Put shortly: as §2
A short description of assay [12]: qHTS RealTime-Glo MT Cell Viability Assay in HepG2 cells - 16 hour (AID 1224885). Note: nearly all actives have a fitted effect of over 50% in size. The essentials: as §4
Assay [13] can be described thus: qHTS RealTime-Glo MT Cell Viability Assay in HEK293 cells - 24 hour (AID 1224886). Note: top concentration of the series differs between compounds; nearly all actives have a fitted effect of over 50% in size. Put shortly: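 Assay medium contained NanoLuc luciferase plus cell-permeant prosubstrate, added with HEK293 cells at 600 cells/well. After 5 h at 37 C/5% CO2 compounds were added; plates stayed at 37 C for 40 h with serial luminescence reads.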
Assay [14] is described as follows: qHTS RealTime-Glo MT Cell Viability Assay in HEK293 cells - 8 hour (AID 1224887). Put shortly:
as §1

Assay [15] can be described thus: A CellTox Green Cytotoxicity Assay to monitor cytotoxicity in HEK293 cells - 16 hour (AID 1224888). Note: nearly all actives have a fitted effect of over 35% in size. Put shortly:
as §2

Assay [16] can be described thus: qHTS RealTime-Glo MT Cell Viability Assay in HepG2 cells - 0 hour (AID 1224889). Note: nearly all actives have a fitted effect of over 50% in size. Put shortly: as §4
Assay [17] is described as follows: A CellTox Green Cytotoxicity Assay to monitor cytotoxicity in HepG2 cells - 8 hour (AID 1224890). Note: nearly all actives have a fitted effect of over 45% in size. Put shortly: as §3
The nature of assay [18]: qHTS assay to identify small molecule antagonists of the estrogen receptor alpha (ER-alpha) signaling pathway using the BG1 cell line in the presence of 0.1 nM 17-beta-estradiol - cell viability counter screen (AID 1259241). Note: nearly all actives have a fitted effect of over 40% in size. The essentials: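 Measures cytotoxicity alongside the ER-alpha antagonist readout: VM7Luc4E2 cells, charcoal-stripped serum, 0.1 nM 17beta-estradiol final, 22 hr compound incubation at 37C, CellTiter-Fluor fluorescence.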

The nature of assay [19]: qHTS assay to identify small molecule antagonists of the androgen receptor (AR) signaling pathway using the MDA cell line in the presence of 0.5 nM R1881 - cell viability counter screen (AID 1259242). Note: nearly all actives have a fitted effect of over 45% in size. The essentials: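 Fluorescence from CellTiter-Fluor, which reports protease activity of live cells, was read 30 min after reagent addition to MDA-kb2 cells that had been incubated 16 hr with compound and 0.5 nM R1881.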

Assay [20] deals with Androgen receptor (Homo sapiens) (UniProt P10275). The assay is described as follows: qHTS assay to identify small molecule antagonists of the androgen receptor (AR) signaling pathway using the MDA cell line in the presence of 0.5 nM R1881 (AID 1259243). Note: nearly all actives have a fitted effect of over 50% in size. Note: potency is the fitted concentration of half-maximal effect. Put shortly:
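Inhibition of R1881 (0.5 nM final) induced reporter signal was measured in human MDA-kb2 cells; note the MMTV promoter also responds to GR. Exposure lasted 16 hr at 37C.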
% is set by controls: 0 for no effect and ±100 for the full control effect.

Chain of Androgen receptor (Homo sapiens) (P10275 whole entry, looked up): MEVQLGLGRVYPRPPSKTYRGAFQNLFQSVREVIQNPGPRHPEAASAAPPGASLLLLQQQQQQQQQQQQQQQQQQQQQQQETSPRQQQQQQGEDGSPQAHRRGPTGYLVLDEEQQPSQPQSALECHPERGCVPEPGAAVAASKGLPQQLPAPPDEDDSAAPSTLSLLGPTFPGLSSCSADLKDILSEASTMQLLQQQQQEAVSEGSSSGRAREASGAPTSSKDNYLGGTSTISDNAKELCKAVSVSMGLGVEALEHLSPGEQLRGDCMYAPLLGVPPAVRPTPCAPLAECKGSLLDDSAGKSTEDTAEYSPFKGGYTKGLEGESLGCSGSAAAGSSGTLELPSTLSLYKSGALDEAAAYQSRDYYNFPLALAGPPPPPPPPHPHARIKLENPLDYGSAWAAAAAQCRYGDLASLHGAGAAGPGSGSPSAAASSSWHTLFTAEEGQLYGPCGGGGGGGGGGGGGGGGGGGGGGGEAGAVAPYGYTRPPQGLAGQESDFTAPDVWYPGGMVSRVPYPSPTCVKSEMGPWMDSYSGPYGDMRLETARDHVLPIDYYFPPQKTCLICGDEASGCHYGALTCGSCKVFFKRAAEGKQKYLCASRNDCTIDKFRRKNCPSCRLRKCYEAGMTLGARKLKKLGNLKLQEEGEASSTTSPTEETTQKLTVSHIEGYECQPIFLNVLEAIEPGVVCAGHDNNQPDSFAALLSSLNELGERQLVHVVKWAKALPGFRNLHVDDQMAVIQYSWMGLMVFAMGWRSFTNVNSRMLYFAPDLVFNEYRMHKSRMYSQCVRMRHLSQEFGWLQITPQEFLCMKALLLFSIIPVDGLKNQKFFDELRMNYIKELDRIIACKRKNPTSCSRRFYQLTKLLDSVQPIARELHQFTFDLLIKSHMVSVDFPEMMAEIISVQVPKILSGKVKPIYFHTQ

`CC(C)=C[C@@H]1[C@@H](C(=O)OCc2coc(Cc3ccccc3)c2)C1(C)C`: in assay [1], the max response is -1.11% (inactive) and 8.33% (inactive). For the same compound, the Potency entry in assay [2], in [3], in [5], in assay [6], in assay [8] and in assay [9] was “inactive” each time. Besides, the Potency result in assay [10], in assay [11], in assay [13], in assay [15], in assay [17] and in assay [18] was “inactive” throughout. The compound was classed as inactive in assay [4], in assay [7], in [12], in assay [14], in [16] and in assay [19].

Turning to `Cc1cccc([N+](=O)[O-])c1`, the max response in assay [1] is 1.89% (inactive) and 2.13% (inactive). The Potency result in assay [2], in assay [3], in [5], in assay [6], in [8] and in [9] was “inactive” throughout. For the same compound, the Potency result in assay [10], in assay [11], in [13], in assay [15] and in [18] was “inactive” each time. In addition, the compound was classed as inactive in assay [4], in assay [7], in assay [12], in assay [14], in assay [16] and in assay [19].

Take `Cc1ccc(N)cc1N`: the max response in assay [1] was 14.6% (inactive). Besides, the Potency entry in assay [2], in assay [3], in assay [5], in [6], in assay [8] and in assay [9] was “inactive” each time. The Potency entry in [10], in assay [11], in assay [13], in [15] and in [18] was “inactive” each time. Besides, the outcome in assay [4], in assay [7], in [12], in [14], in [16] and in assay [19] was inactive.

Turning to `O=S(=O)(c1ccc(O)cc1)c1ccc(O)cc1`, the max response in assay [1] is -19.2% (inactive). Moreover, the Potency result in assay [2], in [3], in [5], in assay [6], in [8] and in assay [9] was “inactive” in each case. In addition, the Potency entry in assay [10], in assay [11], in assay [13], in assay [15] and in [18] was “inactive” each time. For the same compound, the call in assay [4], in [7], in [12], in assay [14], in assay [16] and in assay [19] was inactive.

With `CCCCCCCCCl`, the max response in [1] is 2.47% (inactive) and 5.32% (inactive). Also, the Potency result in [2], in assay [3], in assay [5], in assay [6], in assay [8] and in [9] was “inactive” in each case. The Potency entry in [10], in assay [11], in assay [13], in [15] and in [18] was “inactive” in each case. Also, the compound was classed as inactive in [4], in assay [7], in assay [12], in assay [14], in assay [16] and in assay [19].

On to `OCCN(CCO)CCO`, for which, in assay [1], the max response was -6.59% (inactive) and 8.79% (inactive). Also, the Potency result in [2], in assay [3], in [5], in assay [6], in assay [8] and in [9] was “inactive” in each case. Besides, the Potency entry in assay [10], in [11], in assay [13], in assay [15], in [17] and in assay [18] was “inactive” throughout. For the same compound, the compound was called inactive in [4], in [7], in assay [12], in [14], in assay [16] and in [19].

Turning to `BrCCBr`, the max response in assay [1] was 4.67% (inactive) and 8.82% (inactive). For the same compound, the Potency entry in [2], in assay [3], in assay [5], in assay [6], in assay [8] and in [9] was “inactive” each time. The Potency entry in assay [10], in assay [11], in assay [13], in assay [15], in assay [17] and in assay [18] was “inactive” throughout. For the same compound, the call in assay [4], in assay [7], in [12], in assay [14], in assay [16] and in [19] was inactive.

In the case of `OC(O)C(Cl)(Cl)Cl`, in [1], the max response is -9.37% (inactive) and 5.84% (inactive). For the same compound, the Potency entry in [2], in assay [3], in [5], in assay [6], in [8] and in assay [9] was “inactive” throughout. In addition, the Potency entry in assay [10], in assay [11], in assay [13], in assay [15], in [17] and in assay [18] was “inactive” in each case. In addition, the outcome in [4], in assay [7], in assay [12], in assay [14], in assay [16] and in assay [19] was inactive.

Regarding `[N-]=[N+]=[N-]`, in [1], the max response is -10.7% (inactive) and 2.12% (inactive). Further, the Potency entry in assay [2], in [3], in [5], in [6], in assay [8] and in assay [9] was “inactive” in each case. Moreover, the Potency result in [10], in assay [11], in [13], in [15], in assay [17] and in assay [18] was “inactive” each time. Also, the result in assay [4], in [7], in [12], in assay [14], in assay [16] and in [19] was inactive. The Potency in [20] is 41.8 µM (active) and inactive.

On to `CCCCOC(=O)c1ccccc1C(=O)OCCCC`, for which the max response in assay [1] is -5.69% (inactive) and -1.79% (inactive). In addition, the Potency result in assay [2], in [3], in [5], in [6], in assay [8] and in assay [9] was “inactive” throughout. The Potency entry in [10], in assay [11], in assay [13], in assay [15], in assay [17] and in assay [18] was “inactive” each time. Also, the compound was classed as inactive in assay [4], in assay [7], in [12], in [14], in assay [16] and in [19].

In the case of `CC(C)(C)OOC(C)(C)C`, in assay [1], the max response was 1.79% (inactive) and 12.3% (inactive). Also, the Potency entry in assay [2], in assay [3], in [5], in assay [6], in assay [8] and in [9] was “inactive” in each case. The Potency result in [10], in [11], in [13], in assay [15], in assay [17] and in [18] was “inactive” in each case. For the same compound, the outcome in [4], in [7], in assay [12], in assay [14], in assay [16] and in assay [19] was inactive.

Consider `Cn1cc(-c2ccccc2)c(=O)c(-c2cccc(C(F)(F)F)c2)c1`, for which the Potency entry in assay [2], in assay [3], in assay [5], in [6], in assay [8] and in [9] was “inactive” each time. Besides, the Potency result in assay [10], in assay [11], in [13], in assay [15] and in assay [18] was “inactive” each time. Moreover, the compound was classed as inactive in [4], in assay [7], in assay [12], in [14] and in assay [19].

Regarding `CCCCCCCCCCCC#N`, the max response in [1] is -12% (inactive) and 12.1% (inactive). The Potency result in assay [3] was “inactive and 45.2 µM (active)”; in assay [5], “inactive and 45.2 µM (active)”; in assay [6], “inactive and 50.7 µM (active)”; in assay [8] it was “inactive and 40.3 µM (active)”; in [9] it was “inactive and 45.2 µM (active)”; in assay [10] it was “inactive and 45.2 µM (active)”. In addition, the Potency entry in [11] was “inactive and 45.2 µM (active)”. Further, the compound was classed as inactive in assay [4], in assay [7], in [12], in [14], in assay [16] and in assay [19]. Also, the Potency entry in assay [13] and in assay [18] was “inactive” in each case.
